Test results taken from PubChem BioAssay.
Active and inactive are the calls of the source. Cut-off read from the data, not from the text of the source: active = fold change permeability below about 0.7 or above about 1.3; inactive = in between.

Experiment: modulators of brain endothelial barrier permeability, primary screen, cell-based, FITC-avidin fluorescence, HTS (AID 1963498); note: test concentration not given here
Conditions: actives lie on both sides

| SMILES | fold change permeability |
| --- | --- |
| O=C(COc1ccc(Cl)cc1)NC1CCC(NC(=O)COc2ccc(Cl)cc2)CC1 (centres undefined) | 0.9 (inactive) |
| Cc1cc(CN2CCN(c3c(Br)cnc4nc(-c5ccc(N6CCN(C)CC6)cc5)[nH]c34)CC2)no1 | 1.4 (active) |
| CC(=O)OCC1=C(C(=O)O)N2C(=O)[C@@H](NC(=O)Cc3cccs3)[C@H]2SC1 | 0.8 (inactive) |
| O=C1Nc2nc(-c3c(O)cccc3OCC3CC3)cc([C@@H]3CCCNC3)c2CO1 | 1.6 (active) |
| Nc1ccc(CCNc2ncnc3c2ncn3C2OC(CO)C(O)C2O)cc1 (centres undefined) | 1 (inactive) |
| NCCCNCCCCNCCCN | 1.6 (active) |
| CC1(C)NC(=O)N(c2ccc([N+](=O)[O-])c(C(F)(F)F)c2)C1=O | 1.1 (inactive) |
| NCc1c[nH]c(=S)n1[C@H]1CCc2c(F)cc(F)cc2C1 | 1.4 (active) |
| CN1C2CCC1CC(OC(c1ccccc1)c1ccccc1)C2 (centres undefined) | 1.7 (active) |
| CC(C)(O)[C@@H]1CC[C@](C)([C@H]2[C@@H](O)C[C@@]3(C)[C@@H]4C[C@H](O)[C@H]5C(C)(C)[C@@H](O)CC[C@@]56C[C@@]46CC[C@]23C)O1 | 1 (inactive) |
| CCCc1c(-c2ccc(O)cc2)nn(-c2ccc(O)cc2)c1-c1ccc(O)cc1 | 1.4 (active) |
| CCCCc1ncc(/C=C(\Cc2cccs2)C(=O)O)n1Cc1ccc(C(=O)O)cc1 | 0.9 (inactive) |
| COc1ccc(Oc2c(Cl)cnn(C3c4ccccc4-c4ccccc43)c2=O)cc1 | 1.4 (active) |
| O=C1NC(=O)c2cc(Nc3ccccc3)c(Nc3ccccc3)cc21 | 0.9 (inactive) |
| CCc1c(C)[nH]c2c1C(=O)C(CN1CCOCC1)CC2 (centres undefined) | 1 (inactive) |
| COC(=O)Nc1nc2ccc(C(=O)c3cccs3)cc2[nH]1 | 1.4 (active) |
| Nc1nc(Cl)nc2c1ncn2[C@@H]1O[C@H](CO)[C@@H](O)[C@H]1O | 0.9 (inactive) |
| CN1C2CCC1CC(OC(=O)c1c[nH]c3ccccc13)C2 (centres undefined) | 1.6 (active) |
| C=C1C[C@@]23CC[C@H]4[C@@](C)(CCC[C@@]4(C)C(=O)O)[C@@H]2CC[C@]1(O)C3 | 0.9 (inactive) |
| CCN(CC)CCOc1ccc(/C(=C(/Cl)c2ccccc2)c2ccccc2)cc1 | 1.2 (inactive) |

| SMILES | fold change permeability |
| --- | --- |
| CCN1/C(=C/C(C)=O)Sc2ccc(O)cc21 | 1.1 (inactive) |
| CCC(=O)OCC(=O)[C@@]1(OC(=O)CC)[C@H](C)C[C@H]2[C@H]3[C@H]([C@@H](O)C[C@@]21C)[C@@]1(C)C=CC(=O)C=C1C[C@H]3Cl | 1.5 (active) |
| COc1cc(C(O)C(=O)O)ccc1O (centres undefined) | 1 (inactive) |
| Cc1cc(C(C)(C)C)cc(C)c1CC1=NCCN1 | 2 (active) |
| CN(C)C/C=C(/c1ccc(Br)cc1)c1cccnc1 | 1.7 (active) |
| CCN1CCc2nc(N)oc2CC1 | 1.1 (inactive) |
| C[C@H](Cc1ccccc1)Nc1ncnc2c1ncn2[C@@H]1O[C@H](CO)[C@H](O)C1O (some centres undefined) | 1.3 (active) |
| Cn1ccc2cc(NC(=O)Nc3cccnc3)ccc21 | 1.2 (inactive) |
| O=c1[nH]c(=S)[nH]c(-c2ccccc2)c1Cc1c(O)ccc2ccccc12 | 0.8 (inactive) |
| CC1(C)CCC=[N+]1[O-] | 0.9 (inactive) |
| COc1cc2nc(N3CCCN(C)CC3)nc(NC3CCN(Cc4ccccc4)CC3)c2cc1OC | 2.2 (active) |
| Cc1ccc(S(=O)(=O)N[C@@H](Cc2ccccc2)C(=O)CCl)cc1 | 1.8 (active) |
| CCCC(=O)NCCc1csc(-c2ccc(Cl)cc2)n1 | 1.5 (active) |
| NS(=O)(=O)c1cccc2c1c([N+](=O)[O-])cc1nc(O)c(O)nc12 | 0.9 (inactive) |
| C#CCN(C)CCCOc1ccc(Cl)cc1Cl | 1.3 (active) |
| Cc1cc2nc(NCCCO)n(CC(=O)c3cc(C(C)(C)C)c(O)c(C(C)(C)C)c3)c2cc1C | 1.1 (inactive) |
| O=C(Nc1ccccc1)c1cc([N+](=O)[O-])ccc1Cl | 1.5 (active) |
| CCN(C)C(=O)Oc1cccc([C@H](C)N(C)C)c1 | 1 (inactive) |
| CN(C)CCCc1cc(C(=O)Nc2ccc(-c3ccncc3)cc2)ccc1O | 1 (inactive) |
